Assay outcomes from PubChem.
Most compounds without a hit are left out; they make up all but 0.71% or so of the library.
sdo1 growth: growth rescue of sdo1-depleted yeast, primary screen, S. cerevisiae, bone marrow failure model; S. cerevisiae sdo1-depleted JHY4D growth rescue, OD600 30 h; hits give high values; pdr5 snq2 efflux-pump mutant strain; z-score at 10 µM; actives 0.21% (n = 140,000); AID 817, 2007;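 active means z-score above 3 at both the 24 hr and the 30 hr optical density reads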
Mac1 fbg enh: enhancers of CD11b/CD18 adhesion to fibrinogen, primary screen, K562 cells, luminescence. ATPlite luminescence. activation, % at 10 µM. actives 0.07% (n = 93,000). AID 1499, 2009;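 active means 10 µM primary screen giving 50% or more activity, confirmed by 40% or more on retest at that dose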
Target sequence (P05107 whole entry, looked up, other chains not shown): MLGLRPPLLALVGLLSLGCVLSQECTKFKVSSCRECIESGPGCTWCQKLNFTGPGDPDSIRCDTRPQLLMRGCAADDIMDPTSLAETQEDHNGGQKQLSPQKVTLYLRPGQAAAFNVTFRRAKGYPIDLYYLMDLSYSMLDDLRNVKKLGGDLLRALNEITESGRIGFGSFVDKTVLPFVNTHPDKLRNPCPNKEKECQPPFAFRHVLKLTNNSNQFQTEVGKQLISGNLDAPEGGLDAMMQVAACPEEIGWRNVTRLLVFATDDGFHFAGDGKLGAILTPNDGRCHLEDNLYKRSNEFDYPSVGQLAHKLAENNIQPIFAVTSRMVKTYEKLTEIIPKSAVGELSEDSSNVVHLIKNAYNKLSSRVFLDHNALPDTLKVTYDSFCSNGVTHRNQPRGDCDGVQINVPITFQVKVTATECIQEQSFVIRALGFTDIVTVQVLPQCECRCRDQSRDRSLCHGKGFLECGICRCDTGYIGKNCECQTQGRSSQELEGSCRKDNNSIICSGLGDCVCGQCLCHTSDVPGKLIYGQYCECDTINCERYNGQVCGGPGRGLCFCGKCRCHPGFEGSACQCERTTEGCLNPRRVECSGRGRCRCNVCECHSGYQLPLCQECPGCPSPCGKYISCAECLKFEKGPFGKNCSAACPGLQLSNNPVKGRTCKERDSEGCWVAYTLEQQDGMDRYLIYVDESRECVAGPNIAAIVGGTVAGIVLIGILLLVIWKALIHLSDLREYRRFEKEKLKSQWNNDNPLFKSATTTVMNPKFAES
Phagocytosis inh: inhibitors of macrophage phagocytosis, primary screen, imaging, J774A.1 cells, IgG beads | AID 1029, 2008 | actives 0.07% (n = 110,000) | J774A.1 macrophage IgG-bead phagocytosis | inhibition, % at 5 µM;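 active means inhibition above the mean of the plate negative controls plus 5 SD, cut at about 13% in these data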;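 further: phagocytic index as fraction of beads internalized from green versus red external bead signal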
Mac1 fbg inh: inhibitors of CD11b/CD18 adhesion to fibrinogen, primary screen, K562 cells, luminescence; Integrin beta-2 (Homo sapiens) + Integrin alpha-M (Homo sapiens), P05107+P11215; ATPlite luminescence; Mn2+ added to activate the integrin; inhibition, % at 10 µM; actives 0.54% (n = 93,000); AID 1497, 2009;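 active means primary inhibition of 50% or more at 10 µM, then 40% or more on retest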
SDO1 rescue DR: SDO1-depleted yeast growth rescue, concentration-response, diseases of bone marrow failure, JHY4D, OD600. shares compounds with sdo1 growth. S. cerevisiae JHY4D (SDO1-depleted) growth rescue, 30 h; hits give high values; efflux-deficient strain, SNQ2 and PDR5 mutated. OD recovery (concentration not given with the values). actives 44% (n = 440). AID 949, 2007;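 active means yeast growth recovered at 30 hours, either rising with dose fitted slope above 0.001 or with average optical density gain above 0.07, some results past the limit were not filed as active; inactive means growth falling with dose or no effect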
Hits are given with their value; . = inactive; / = not tested or not shown; ! = not active in a repeat.

SMILES | sdo1 growth | Mac1 fbg enh | Phagocytosis inh | Mac1 fbg inh | SDO1 rescue DR
COc1ccc(CCN2C(=O)c3cccc4c(C(=O)N5CCCCC5)ccc(c34)C2=O)cc1OC | . | . | . | . | .
CCCc1nn(C)c(C(=O)Nc2cccc(CC)c2)c1Cl | . | / | . | / | /
Cc1ccc(NC(=O)CCc2ccc(S(=O)(=O)N3CCOCC3)cc2)c(C)c1 | . | . | . | . | /
CCCCCCCCNC(=O)c1cnccn1 | 9.37 | / | . | / | .
CCOC(=O)c1cccnc1SCC(=O)NC(C)CC (centres undefined) | . | / | / | / | 0.0902
COCCn1c(-c2ccccc2)cnc1SCC(=O)Nc1cccc2ccccc12 | . | . | . | . | /
COc1cc(/C=N/NC(=O)CCn2c3ccccc3c3ccccc32)cc(OC)c1OC | . | . | / | . | /
CN(c1ccccc1)c1ccc(/C=N/N2CCOCC2)cc1 | . | / | . | / | /
CCCCCCc1cc2cc(-c3nnc(-c4ccccc4O)o3)c(=O)oc2cc1O | . | . | . | 97.5 | /
CC1CCc2c(sc(NC(=O)CSc3nnc(-c4ccccc4)o3)c2C#N)C1 (centres undefined) | . | . | . | . | 0.0914
CCc1cc(=O)oc2cc(OC(C)C(=O)O)c(Cl)cc12 (centres undefined) | 3.1 | . | . | . | 0.092
Cc1cc(NCc2ccco2)n2ncnc2n1 | . | / | . | / | /
COC(=O)c1c(-c2ccccc2)csc1NC(=O)CSc1ncnc2sc(C)c(C)c12 | . | . | . | . | /
CCN1C(=O)C(O)(CC(=O)c2ccc(-n3cccc3)cc2)c2ccccc21 (centres undefined) | 3 | / | / | / | 0.1
COC(=O)c1ccc2c(c1)C(=O)/C(=C/c1ccc(O)cc1)O2 | 3.49 | / | . | / | .
O=C(NCCc1ccccc1)c1ccnc(/C=N/O)c1 | 8 | . | . | . | .
Cc1nnc(NC(=O)CSc2ncnc3scc(-c4ccccc4)c23)s1 | . | / | / | / | 0.087
O=C(Nc1cc(C(F)(F)F)ccc1Cl)C(Sc1nnc(-c2cccs2)o1)c1ccccc1 (centres undefined) | . | . | . | 100 | /
Cc1ccc2cc(/C=N/NC(=O)CN3CCOCC3)c(Cl)nc2c1 | . | . | . | . | /
CC(C)OC(=O)CSc1nnc(-c2ccccc2)n1N | 6.7 | . | . | . | .
Cc1ccc(C(=O)NCC(=O)OCC(=O)c2ccc3c(c2)OCCO3)cc1C | 3.06 | . | . | . | .
CSc1nc(N)nc(SCC(=O)c2ccc(C)cc2)c1C#N | . | . | . | . | 0.076
O=C(NCc1ccccc1)c1cccc(Br)n1 | 15 | / | / | / | .
CCOC(=O)c1ccccc1NC(=O)CN(c1ccccc1C)S(C)(=O)=O | . | . | . | . | /
COc1ccc(C(=O)NCC(=O)OCC(=O)c2ccc3c(c2)OCCO3)cc1 | . | . | / | . | /
SMILES | sdo1 growth | Mac1 fbg enh | Phagocytosis inh | Mac1 fbg inh | SDO1 rescue DR
COc1ccc(S(=O)(=O)N2CCCC(C(=O)Nc3cccc(C(C)=O)c3)C2)cc1 (centres undefined) | . | . | . | . | .
Cc1ccc(C2/C(=C(\O)c3ccc4c(c3)OCCO4)C(=O)C(=O)N2CCCN(C)C)o1 (centres undefined) | 6.9 | . | . | . | 0.097
O=C(CC1S/C(=N/N=C/c2c[nH]c3ccc(OCc4ccccc4)cc23)NC1=O)Nc1ccccc1 (centres undefined) | . | / | . | / | /
CCOc1cc(C#N)c(NC(=O)c2cccnc2)cc1OCC | . | / | / | / | .
Clc1ccccc1-c1nc(N/N=C/c2cccnc2)c2ccccc2n1 | . | / | / | / | /
CCCCc1ccc(C2C(C#N)=C(N)SC(N)=C2C#N)s1 | . | . | . | 100 | /
Cc1ccccc1NC(=O)Cc1nc(-c2ccc3ccccc3c2)cs1 | . | . | . | . | /
Cc1cccc(NC(=O)C2(c3ccc([N+](=O)[O-])cc3)CCCC2)c1 | 6.5 | / | / | / | .
CCN1C(=O)C(O)(CC(=O)c2ccccn2)c2ccccc21 (centres undefined) | . | . | . | . | /
O=C(CCC(=O)Nc1ccccc1Cl)N/N=C1\CCCc2ccccc21 | 13 | / | . | / | 0.083
O=C(CSc1nnc(-c2ccc(S(=O)(=O)N3CCCC3)cc2)o1)NCc1ccco1 | . | . | . | . | .
Cn1nc(-c2ccc(Cl)cc2)c2cc(C(=O)N3CCN(c4ccccc4)CC3)sc21 | . | . | . | . | /
CC(=O)c1cnn(-c2cc(Oc3cccc(C)c3)ncn2)c1C | 6.88 | . | . | . | .
CCc1nnc(NC(=O)c2ccc(Cl)c(S(=O)(=O)N3CCc4ccccc43)c2)s1 | . | . | . | 86 | /
CCc1ccccc1NC(=O)CN(C)C(=O)CSc1nn(-c2ccccc2)c(=S)s1 | . | . | . | . | /
CCS(=O)(=O)NCCc1csc(-c2cccnc2)n1 | . | . | . | . | /
COc1ccc(-c2noc(CCC(=O)N(C)c3cccc(C)c3)n2)cc1 | 4.3 | . | . | . | .
COc1ccc2c(c1)CCc1c(C(=O)NCCc3ccc(OC)c(OC)c3)noc1-2 | . | . | . | . | .
CCN(CC)S(=O)(=O)c1ccc(NC2c3ncccc3C(=O)N2Cc2ccccc2)cc1 (centres undefined) | 10 | / | / | / | .
N#Cc1c(C(F)(F)F)cc(-c2ccccc2)[nH]c1=O | . | / | / | / | /
CSc1ncc(Cl)c(C(=O)Nc2sc3c(c2C(=O)NCc2ccco2)CCCC3)n1 | . | . | . | . | /
Cc1ccc(C(=O)N[C@H](C(=O)OCc2cc(=O)oc3cc(C)ccc23)C(C)C)cc1 | . | . | / | . | /
COC(=O)Cn1cc(/C=N/NC(=O)c2ccc(C#N)cc2F)c2ccccc21 | 4.05 | . | . | . | .
O=C(OCC(F)(F)C(F)F)c1ccccc1C(=O)Oc1ccc(F)cc1F | . | . | . | . | /
CCCc1nn(C)c(C(=O)Nc2ccc3ccccc3c2)c1Cl | 4.12 | / | . | / | 0.0962
SMILES | sdo1 growth | Mac1 fbg enh | Phagocytosis inh | Mac1 fbg inh | SDO1 rescue DR
O=C(CSCC(=O)N1CCCCC1)Nc1nc(-c2ccc(Cl)s2)cs1 | . | . | . | 83.6 | /
O=C(C1COc2ccccc2O1)N1CCN(c2ccccc2F)CC1 (centres undefined) | 3.1 | . | . | . | 0.11
COc1ccc(OCCNC(=O)/C=C/c2ccc([N+](=O)[O-])cc2)cc1 | 14.7 | / | . | / | .
Oc1csc(Cc2nc(-c3ccc(-c4ccccc4)cc3)cs2)n1 | . | 161 | / | . | /
O=S(=O)(Nc1nc2ccccc2s1)c1ccc(Cl)s1 | . | . | . | 74 | /
Cc1ccc(OCC(=O)N/N=C2\CCOc3c(C)cccc32)cc1 | . | / | / | / | /
CCSc1ncc(Cl)c(C(=O)Nc2sc3c(c2C(=O)NCc2cccnc2)CCCC3)n1 | . | . | / | . | 0.072
Cc1cc2nc(CCN3CCOCC3)n(S(=O)(=O)c3ccc(C(C)(C)C)cc3)c2cc1C | . | / | / | / | /
O=C1c2ccccc2C(=O)N1CCc1nc2ccccc2c(=O)n1Cc1ccco1 | . | . | . | . | /
CCC(C)[C@H](NC(=O)NCCCN1CCOCC1)C(=O)OC (some centres undefined) | 5.6 | . | . | . | .
O=C(NCc1ccco1)c1ccccc1NS(=O)(=O)c1cccs1 | . | . | / | . | /
